The campaign covered roughly 340,000 compounds. About 2,000 (0.59%) were called active. The full list was thinned out, with actives kept by preference. Unmarked numbers belong to inactive results. Cut-off read from the data, not from the text of the source: active = activation mostly above about 9.5% (no sharp cut-off); inactive = mostly below about 7.6%.

Chain of 5-hydroxytryptamine receptor 5A (Homo sapiens) (P47898 whole entry, looked up): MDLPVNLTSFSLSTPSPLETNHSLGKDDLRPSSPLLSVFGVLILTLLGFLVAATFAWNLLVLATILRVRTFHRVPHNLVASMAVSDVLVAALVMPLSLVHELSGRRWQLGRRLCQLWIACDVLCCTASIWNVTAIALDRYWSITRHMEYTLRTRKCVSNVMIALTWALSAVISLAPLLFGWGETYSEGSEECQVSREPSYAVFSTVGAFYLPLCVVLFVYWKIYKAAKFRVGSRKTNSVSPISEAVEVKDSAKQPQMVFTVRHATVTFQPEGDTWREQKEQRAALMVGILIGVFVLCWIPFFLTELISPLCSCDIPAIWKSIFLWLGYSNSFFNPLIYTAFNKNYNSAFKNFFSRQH

This assay concerns the target 5-hydroxytryptamine receptor 5A (Homo sapiens) (UniProt P47898). The assay can be described thus: HTR5A agonists in luminescence cell assay, primary screen, counter-screen for OPRM1-OPRD1 heterodimer agonist project, full-deck HTS (AID 504692).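 Note: 0% = cells with vehicle only and 100% = reference agonist.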 The settings on record: cell-based, at 9.3 µM, hits give high values. For orientation: The purpose of a counterscreen is to sort out artefacts and off-target activity.
For `NC(=O)N1CCCC1C(=O)Nc1ccc(Cl)c(Cl)c1` (configuration not stated), the activation is 1.66%.

Regarding `OCCC1CN(Cc2cccc(OC3CCCC3)c2)CCN1Cc1ccsc1` (configuration not stated), the activation was 0.37%.

In the case of `O=C(OCC(=O)N1CCCCCC1)c1cnc(Cl)c(Cl)c1`, the activation is -5.36%.

With `CC1CCN(S(=O)(=O)c2nnc(NC(=O)COc3ccccc3F)s2)CC1`, the activation was 18.1% (active).

`C/C(=N\NC(=S)NC1CCCCC1)c1ccc(C)o1`: the activation is 6.64%.

For `Cc1cccc(N2CCN(C(C)C(=O)N3CCc4ccccc43)CC2)c1C` (configuration not stated), the activation was 7.68%.

Regarding `Oc1[nH]c2ccccc2c1N=Nc1c(F)c(F)c(F)c(F)c1F`, the activation was 4.3%.

Consider `Cc1ccc(-n2c(SCC(=O)NCCC3=CCCCC3)nc3n[nH]c(C)c3c2=N)cc1Cl`, for which the activation is 12.6% (active).

In the case of `CC1CCC2CCCCC2N1C(=O)c1cc([N+](=O)[O-])cc([N+](=O)[O-])c1` (configuration not stated), the activation was 4.16%.

For `Cc1ccc(C)c(N2CCN(S(=O)(=O)c3ccc4c(c3)oc(=O)n4C)CC2)c1`, the activation is 0.11%.

As to `Cc1ccc(C(=O)Nc2nc3ccc(Cl)cc3s2)o1`, the activation was 5.48%.

As for `Cc1ccc(C(=O)NC2CCN(C(=O)Nc3ccccc3Cl)CC2)cc1`, the activation is -0.54%.

In the case of `Cc1ccc2nc(SC(C)C(=O)NCc3ccco3)[nH]c2c1` (configuration not stated), the activation was -4.41%.

Consider `O=C(COC(=O)c1cccnc1Cl)NC(=O)NC1CCCCC1`, for which the activation is -1.43%.

Turning to `CC(C)(C)NC(=O)COC(=O)c1cc(Cl)ccc1[N+](=O)[O-]`, the activation was 7.24%.

For the compound `COc1ccc(/C=C(\C#N)c2c[nH]c3ccccc23)cc1`, the activation was 19.6% (active).

As to `CNc1nnc(-c2ccco2)s1`, the activation is 15.4% (active).

As for `CCCNC(=S)NC1CC2CCCC(C1)N2CC(C)C` (configuration not stated), the activation was 4.6%.

`CC(=O)c1c(C)[nH]c(C(=O)OCC(=O)Nc2c(C)n(C)n(-c3ccccc3)c2=O)c1C`: the activation is 1.57%.

Take `CC(NC(=S)NNS(=O)(=O)c1ccc(C(C)(C)C)cc1)c1ccccc1` (configuration not stated): the activation is -3.78%.

In the case of `Cc1ccc2c(c1)C(c1ccccc1)N(C(=O)c1ccc(F)cc1)CC(=O)N2` (configuration not stated), the activation is -1.42%.

Turning to `Brc1ccc(-c2nn[nH]n2)cc1`, the activation is 8.54%.

In the case of `COc1ccc(C(=O)NC(C)c2nccs2)cc1OC1CCN(C(C)C)CC1` (configuration not stated), the activation was 0.03%.

Take `O=C1CCCC2=C1C(c1cccs1)n1nc(SCc3ccccc3)nc1N2` (configuration not stated): the activation was 1.85%.

In the case of `COc1ccc(-c2cc(=O)oc3cc(OCC(=O)N[C@@H](Cc4c[nH]c5ccccc45)C(=O)O)ccc23)cc1`, the activation was -4.61%.

Consider `COc1ccc(C(=O)O/N=C(\N)Cc2ccc(Cl)cc2Cl)cc1OC`, for which the activation was 27.1% (active).

Consider `COc1ccc(COC(=O)NC(C(=O)O)c2ccccc2)cc1` (configuration not stated), for which the activation is -0.04%.

Regarding `Cc1cc(C)c(C)c(S(=O)(=O)Nc2cccnc2)c1C`, the activation was 13.8% (active).

Take `Cc1ccccc1OCC(=O)Nc1nnc(S(=O)(=O)N2CCCC2)s1`: the activation is 4.03%.

`Cc1cccc(OCCC(=O)Nc2ccccc2C(N)=O)c1`: the activation is 1.89%.

Turning to `CN(CCC(=O)Nc1cc(S(=O)(=O)N(C)C)ccc1Cl)CC(=O)Nc1ccc(F)cc1`, the activation is 11.8% (active).

In the case of `Cc1ccc(NC(=S)NC(NC(=O)Cc2cccc3ccccc23)C(Cl)(Cl)Cl)cc1` (configuration not stated), the activation is 26.7% (active).

On to `O=C(NCc1ccccc1)C(=O)NCC1OCCN1S(=O)(=O)c1ccc(Br)cc1` (configuration not stated), for which the activation is 5.82%.

For the compound `COc1ccc(/C=C2/CCCc3ccccc3C2=O)cc1`, the activation was -2.8%.

As to `COC(=O)c1sccc1NC(=O)CSc1ccccc1NS(=O)(=O)c1cc(Cl)ccc1Cl`, the activation was 8.27%.

`CC(C)Oc1ccc(C(=O)NCC(=O)Nc2ccc3c(c2)CCC3)cc1`: the activation was -1.62%.

Turning to `O=C(OCc1ccc([N+](=O)[O-])cc1)C1CC(=O)N(Cc2ccccc2Cl)C1` (configuration not stated), the activation was -0.92%.

For the compound `O=C(Nc1ccccc1Cl)O/N=C(/c1ccccc1)c1ccccn1`, the activation was 12.7% (active).

For `COc1ccc(C(=O)NC(=S)Nc2ccccc2N2CCN(S(C)(=O)=O)CC2)cc1OC`, the activation was -1.57%.

Turning to `COc1cc(SC#N)ccc1N=Cc1c(C)[nH]n(-c2ccc(C)cc2)c1=O`, the activation was 11.4% (active).

On to `CC(=O)Nc1ccc(S(=O)(=O)NC2Cc3ccccc3C2)cc1`, for which the activation is 4.91%.

Consider `Cc1cc(-c2ccc(C)c(S(=O)(=O)Nc3ccc(S(N)(=O)=O)cc3)c2)on1`, for which the activation was 1.19%.

In the case of `O=C(Nc1cccc(S(=O)(=O)N2CCCC2)c1)c1cncc(Br)c1`, the activation is 0.81%.

In the case of `CN(C)/C=C/C(=O)c1cnc2sccn2c1=O`, the activation was 0.28%.

`O=C(CSc1ccccc1)Nc1cccc(S(=O)(=O)N2CCCCC2)c1`: the activation is -8.72%.

On to `O=C(c1ccco1)N1CCN(Cc2cccc(C(F)(F)F)c2)CC1`, for which the activation was 4.8%.

With `O=C(NCc1cccs1)c1cc(-c2ccccn2)nc2ccc(Br)cc12`, the activation was 12.8% (active).

In the case of `COc1ccc(/C=C(\NC(=O)c2ccc(OCC(C)C)cc2)C(=O)OCc2ccco2)cc1`, the activation was -0.73%.

As to `O=C(NCCCN1CCCC1=O)c1ccc(S(=O)(=O)Nc2ccccc2)cc1`, the activation is -1.42%.

On to `C/C(=N\NS(=O)(=O)c1cccc([N+](=O)[O-])c1)c1cc2ccccc2o1`, for which the activation is 11.2% (active).

With `NC(=O)c1ccc(N2CCOCC2)nc1`, the activation is 5.3%.

As for `Cc1ccc2nc(-c3ccc(SCC(=O)Nc4cc(C)on4)nc3)[nH]c2c1`, the activation was -0.96%.

`O=C(CC(O)(C(F)(F)F)C(F)(F)F)Nc1ccc(Cl)c(Cl)c1`: the activation was 20.1% (active).

Regarding `O=C(NC1CC2CCCC(C1)N2C(=O)N1CCCCC1)C1CCCCC1` (configuration not stated), the activation was 2.7%.

Turning to `O=C(CNCc1cccs1)Nc1cc(S(=O)(=O)N2CCCC2)ccc1Cl`, the activation was -2.05%.

For `CCn1nc(C(=O)OCC(=O)N2c3ccccc3CC2C)c2ccccc2c1=O` (configuration not stated), the activation was 36.7% (active).

Regarding `Cc1cc(C)c(S(=O)(=O)NCC(c2ccc3c(c2)OCO3)N2CCOCC2)c(C)c1` (configuration not stated), the activation is -4.07%.

For the compound `Cc1csc2nc(COC(=O)c3cccc(N(C)C)c3)cc(=O)n12`, the activation is -1.39%.

Regarding `Cc1cc(OCCN2CCCC2)ccc1C(C)C`, the activation was 8.01%.

`CC(C)OC(=O)c1sc2nc3c(cc2c1N)C(=O)CCC3`: the activation is 5.9%.

Regarding `O=C(O[C@H]1[C@H](Cc2ccccc2)NS(=O)(=O)[C@H]2C[C@@H]3C=C[C@]12O3)c1ccc([N+](=O)[O-])cc1`, the activation was -6.9%.

As to `C/C(=N\NC(=O)CSc1nc2ccccc2c(=O)n1-c1ccccc1C)c1cccs1`, the activation is 9.42%.

In the case of `COc1ccc(C2C(C(C)=O)=C(O)C(=O)N2CCc2c[nH]c3ccccc23)cc1` (configuration not stated), the activation is 1.98%.

As to `CN(CCc1ccccc1)c1ccc([N+](=O)[O-])cn1`, the activation was 2.92%.

For `COc1ccc(Nc2cc(=O)oc3ccccc23)cc1`, the activation was 2.95%.

With `Cc1cccc2sc(N(CCCN(C)C)C(=O)CCS(=O)(=O)c3ccccc3)nc12`, the activation is 23.6% (active).

In the case of `CC1Cc2ccccc2N1C(=O)CSc1nnc(-c2ccc(S(=O)(=O)N3CCCC3)cc2)n1C` (configuration not stated), the activation was 2.27%.

For `COc1cc(OC)c(-n2cc(-c3ccc(Cl)cc3)[nH]c2=O)cc1Cl`, the activation was 5.5%.

As to `O=C1COc2ccc(C(=O)COC(=O)C3CC(O)CN3S(=O)(=O)c3ccc(Cl)cc3)cc2N1` (configuration not stated), the activation was 2.08%.

Turning to `Cc1ccc(S(=O)(=O)N(Cc2cccc([N+](=O)[O-])c2)C(=O)N2CCN(C)CC2)cc1`, the activation is 0.8%.

Consider `CCn1c2c(c3ccc(OC)cc31)CCCC2=O`, for which the activation is 2.01%.

On to `O=C(O)c1ccc2c(=O)n3c(nc2c1)/C(=C/c1ccc(OC(F)F)cc1OC(F)F)CC3`, for which the activation was -1.8%.

For `O=c1cc(CO)oc(C(Nc2cccc([N+](=O)[O-])c2)c2ccccn2)c1O` (configuration not stated), the activation was 0.87%.

`N=c1c2c3c(sc2ncn1CCCN1CCOCC1)CCCCC3`: the activation is 6.44%.

In the case of `O=C(Nc1ccc(C(=O)N2CCOCC2)cc1)Nc1cccc(C(F)(F)F)c1`, the activation is 28.4% (active).

`O=C1CCCN2N=C(SCC(=O)Nc3ccc(Br)cc3)SC2=N1`: the activation is -3.71%.

With `CCOC(=O)N1CCC(Nc2c(NCCCN3CCN(c4ccc(OC)cc4)CC3)c(=O)c2=O)CC1`, the activation was -0.13%.

Turning to `OCCC1CN(Cc2cccn2-c2nccs2)CCN1CCc1ccccc1` (configuration not stated), the activation was 0.07%.

For `Cc1ccc(CN2CCN(Cc3cn(C)nc3-c3ccccc3)CC2CCO)o1` (configuration not stated), the activation was -1.42%.

As to `CCOC(=O)C1C(c2ccc(O)cc2)NC(=O)NC1(O)C(F)(F)F` (configuration not stated), the activation was 3.08%.

Take `O=C(NCCCO)c1cc2c([nH]c3ccccc32)c(-c2ccc(F)cc2)n1`: the activation was 1.16%.

For the compound `Cc1ccc(C2CCN(C(=S)Nc3cccc(Cl)c3)C2)cc1` (configuration not stated), the activation is 1.97%.

Turning to `COc1ccc(OC)c(C2C3=C(N=c4s/c(=C\c5cccc(O)c5)c(=O)n42)c2ccccc2CC3)c1` (configuration not stated), the activation was 13.5% (active).

For the compound `CC(C)(C)OC(=O)CNC(=O)c1[nH]cnc1C(=O)N[C@@H](Cc1ccccc1)C(=O)OCc1ccccc1`, the activation is 9.43%.

On to `N#CCCN(C(=O)COC(=O)c1ccc(S(=O)(=O)N2CCCCCC2)cc1)c1ccccc1`, for which the activation was -3.52%.

On to `COc1cccc2cc(-c3cc(=O)oc4cc(C)c(O)cc34)oc12`, for which the activation was 1.11%.

As to `CCc1c(Nc2ccccc2Cl)nc(N)[nH]c1=O`, the activation is -3.6%.

For the compound `O=C(C(Cl)Cl)N1CCN(c2ccccn2)CC1`, the activation was -2.12%.

With `CCn1nnc(NC(=O)c2cc(Cl)c(OC)c(Cl)c2)n1`, the activation was -6.18%.

With `COc1ccc(C(=O)NC2=NCCS2)c(OC)c1`, the activation was 4.66%.

For the compound `Cc1cc(C)c(S(=O)(=O)N(C)CC(=O)NCC2CCCO2)c(C)c1` (configuration not stated), the activation is 8.59%.

For the compound `CC(=O)N1CCN(S(=O)(=O)c2c(F)cc(F)c(Cl)c2F)CC1`, the activation is 11.6% (active).

These data come from PubChem BioAssay AID504692 (The Scripps Research Institute Molecular Screening Center, 2011).
